Among all 1,800 compounds or so, about 1,400 (78%) were called active. Roughly 2% stayed inconclusive and do not appear here.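 How the source made its calls: active means fitted curve crossing a set activation limit at or below the highest valid dose tested; inconclusive means flat fit at 30 to 70% activation, or poor fit; inactive means the rest, including signal decreases.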 So high a share suggests a set chosen from earlier hits. These entries were drawn from the full list. Entries with a potency or affinity are not part of this list.
Assay: blockers of NLG process in reporter cells – D54 ERlucT cells, luminescence, cherry-picks, dose response (AID 624491);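 further: signal gain reflects blocked N-linked glycosylation of a luciferase reporter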
Conditions: D54 ERlucT glycosylation luciferase reporter, 24 h, 100% = twice neutral-control luminescence; series mostly up to 19.5 µM

SMILES | activation (NLG inhibition)
O=C(Nc1cccc(-c2nc3ncccc3o2)c1)c1sc2ccccc2c1Cl | inactive
O=C(Nc1cccc2ncccc12)c1ccc([N+](=O)[O-])o1 | inactive
C(=N\Nc1nc2ccccc2[nH]1)/c1ccc2ncccc2c1 | inactive
COc1ccc(/C=C/C(=O)c2ccccc2)cc1COc1ccccc1F | inactive
CC1(C(=O)NCC2CC2)Cc2c(-c3cccc(C(F)(F)F)c3)ccnc2O1 (stereo unspecified) | inactive
CC1(C(=O)NCC2CCOCC2)Cc2c(-c3cccc(C(F)(F)F)c3)ccnc2O1 (stereo unspecified) | inactive
CC(=O)Nc1cccc(-c2ccnc3c2CC(C)(C(=O)NCc2cccc(Cl)c2)O3)c1 (stereo unspecified) | inactive
Cc1nc(C)c(C(=O)N/N=C/c2c[nH]c3ccccc23)s1 | inactive
CCOc1ccc(C(C)=O)cc1COc1cccnc1[N+](=O)[O-] | inactive
O=C(Oc1c(Cl)cc(Cl)c2cccnc12)c1ccco1 | inactive
COc1ccccc1NC(=O)c1ccc(-c2ccc(Br)cc2)o1 | inactive
Cc1ccc(OCCNC(=O)c2cccc(S(=O)(=O)NCc3ccccc3)c2)cc1 | inactive
CCCCn1c(SCC(=O)Nc2cc(C(F)(F)F)cc(C(F)(F)F)c2)nnc1C(CC)N(C)C (stereo unspecified) | inactive
COc1ccc(Oc2ccc(/C=C/C(=O)c3cccc(OC)c3)cc2[N+](=O)[O-])cc1 | inactive
Cc1cnc2cc(Cl)c(Cl)cc2n1 | inactive
CCOC(=O)C1=C(C)N=C2SC=C(C)N2C1c1ccc(OC)cc1 (stereo unspecified) | inactive
COc1ccc(CCNC(=O)c2cc(-c3ccco3)on2)cc1OC | inactive
O=C(C=Cc1cccnc1)c1ccccc1 | inactive
O=C(/C=C/c1ccccc1Cl)c1ccc(O)cc1 | inactive
O=C(/C=C/c1cccnc1)c1ccc(F)c(F)c1 | inactive
CCOC(=O)c1[nH]c(C)c(C(=O)c2ccc(C)cc2)c1C | inactive

— PubChem BioAssay AID624491 (Broad Institute, 2012)
